Measured values from PubChem BioAssay (EPA / NIEHS).
Inconclusive results are not listed. The source made the active and inactive calls. The calls were made as follows: active = hit-call score of the fitted dose curve at least 0.9, where 1 is the maximum; inconclusive = response in the unintended direction; inactive = score below 0.9.

Experiment: CLD_ACTIN_24hr: CellzDirect (CLD) Gene Expression Assay for Baseline Control (Actin) at 24 hours (AID 2283670)
Method: CLD_24hr is a cell-based, multiplexed-readout assay that uses hepatocyte, a human liver primary cell, with measurements taken at 24 hours after chemical dosing in a 96-well plate.CLD_ACTIN_24hr is one of 16 assay component(s) measured or calculated from the CLD_24hr assay. It is designed to make measurements of mRNA induction, a form of inducible reporter, as detected with chemiluminescence signals by Quantitative Nuclease Protection Assay (qNPA) technology.Data from the assay component CLD_ACTIN_24hr was analyzed at the endpoint, CLD_ACTIN_24hr, in the positive analysis fitting direction relative to DMSO as the negative control and baseline of activity. Using a type of inducible reporter, gain-of-signal activity can be used to understand changes in the reporter gene as they relate to the gene ACTA1. Furthermore, this assay endpoint can be referred to as a secondary readout, because this assay has produced multiple assay endpoints where this one serves a background control function. To generalize the intended target to other relatable targets, this assay endpoint is annotated to the background measurement intended target family, where subfamily is baseline control.
Human hepatocyte cultures were treated daily for two consecutive days with fresh dosing solutions containing appropriate concentrations of the 320 ToxCast chemicals (chemical identities were blinded to CellzDirect and other ToxCast collaborators), vehicle control (0.2% DMSO), and positive control inducers as summarized in Table 1. Due to the large number of treatment groups and chemicals examined, the ToxCast chemicals were divided into two groups (spanning two independent cultures of hepatocytes from separate donor preparations (Hu778: ToxCast plates 1 and 2; Hu776: ToxCast plates 3 and 4). Each preparation of human hepatocyte cultures was treated with respective vehicle control, medium only control, set of six positive controls/reference chemicals for the five hepatic receptor pathways, and a subset of eight of the ToxCast chemicals (indoxacarb, pyrithiobac-sodium, norflurazon, cyhalofop-butyl, methomyl, thiram, acetochlor, and propiconazole). These replicate data, coupled with internal replicates designed within the blinded ToxCast chemical library, provided additional data to evaluate interindividual differences between hepatocyte preparations and their potential impact on chemical profiles.Cell morphology and integrity were evaluated using phase-contrast microscopy as an indicator of hepatocyte cell health (Tyson & Green, 1987). Cultures for each treatment group (i.e., media, vehicle [0.2% DMSO], positive control inducers [multiple concentrations], and the ToxCast chemicals [multiple concentrations]) were observed and cell morphology was assessed relative to vehicle control cultures at each harvest time point (0, 6, 24, or 48 h). […] Images were evaluated at the conclusion of the study to assess changes in cell integrity and account for the effects of chemical exposure on uncharacteristic changes in concentration-dependent gene expression profiles. The results from these determinations of apparent cytotoxicity were annotated (yes/no) alongside the corresponding qNPA data for reference.At the conclusion of each treatment period, hepatocyte cultures (96-well) were washed with 1 volume of HBSS, lysed by addition of 25 ul ArrayPlate lysis buffer (HTG, Tucson, AZ), and 70 ul/well of Denaturation Oil, denatured by incubation at 95C for 10 min, and frozen at approximately -70C until analysis by nuclease protection assay (qNPA) (Roberts et al., 2007). For qNPA analysis, cell lysates were thawed at 50C for approximately 30 min, qNPA probes were added, and samples were incubated at 95C for 10 min to begin the detection process by denaturing the target RNA, dissociating the duplexes and secondary structure hybridization. At the conclusion of the hybridization period, S1 nuclease reagent was added to each sample to digest all nonprotected nucleotides at 50C for 60-90 min. […]

Structure (SMILES)	outcome
CCNc1nc(Cl)nc(NC(C)C)n1	inactive
CC(Oc1ccc(Cl)cc1Cl)C(=O)O (stereo unspecified)	inactive
N#Cc1nn(-c2c(Cl)cc(C(F)(F)F)cc2Cl)c(N)c1S(=O)C(F)(F)F (stereo unspecified)	inactive
C=CC1(C)OC(=O)N(c2cc(Cl)cc(Cl)c2)C1=O (stereo unspecified)	inactive
COC(=O)C=C(C)OP(=O)(OC)OC	inactive
CC(C)(C)c1ccc(CSc2cnn(C(C)(C)C)c(=O)c2Cl)cc1	inactive
COC(=O)N(OC)c1ccccc1COc1ccn(-c2ccc(Cl)cc2)n1	inactive
Oc1ccccc1-c1ccccc1	inactive
COc1cnc(OC)n2nc(NS(=O)(=O)c3c(OCC(F)F)cccc3C(F)(F)F)nc12	inactive
COc1nc(C)nc(NC(=O)NS(=O)(=O)c2ccccc2Cl)n1	inactive
COC(=O)c1ccccc1C(=O)OC	inactive
CN(C)C(=S)SSC(=S)N(C)C	inactive
CNC(=S)S	inactive
N#CC(CCc1ccc(Cl)cc1)(Cn1cncn1)c1ccccc1 (stereo unspecified)	inactive
CCCCC(CC)COC(=O)c1ccccc1C(=O)OCC(CC)CCCC (stereo unspecified)	inactive
CCNc1nc(Cl)nc(NCC)n1	inactive

Structure (SMILES)	outcome
N#Cc1cc(Br)c(O)c(Br)c1	inactive
COC(=O)C(C)Oc1ccc(Oc2ccc(Cl)cc2Cl)cc1 (stereo unspecified)	inactive
OC(c1ccc(Cl)cc1)(c1cncnc1)c1ccccc1Cl (stereo unspecified)	inactive
CCCCNC(=O)OCC#CI	inactive
COc1nc(NC(C)C)nc(NC(C)C)n1	inactive
CCCC1COC(Cn2cncn2)(c2ccc(Cl)cc2Cl)O1 (stereo unspecified)	inactive
CC(C)C1(C)N=C(c2nc3ccccc3cc2C(=O)O)NC1=O (stereo unspecified)	inactive
CCc1nn(C)c(C(=O)NCc2ccc(C(C)(C)C)cc2)c1Cl	inactive
CS/C(C)=N/OC(=O)N(C)SN(C)C(=O)O/N=C(\C)SC	inactive
Cc1c(F)c(F)c(COC(=O)C2C(/C=C(\Cl)C(F)(F)F)C2(C)C)c(F)c1F (stereo unspecified)	inactive
CNC(=O)ON=CC(C)(C)SC	inactive
Cc1ccc(-c2c(Cl)nc(C#N)n2S(=O)(=O)N(C)C)cc1	inactive
CCCCNC(=O)n1c(NC(=O)OC)nc2ccccc21	inactive
CCCCOC(=O)c1ccccc1C(=O)OCCCC	inactive
C=CCC1=C(C)C(OC(=O)C2C(C=C(C)C)C2(C)C)CC1=O (stereo unspecified)	inactive
